Test results from PubChem BioAssay (Tox21).
Results filed as inconclusive are left out. The source made the active and inactive calls. Unless noted, calls follow the shape of the full dose curve.

Columns and labels:
[1] = Nuclear factor erythroid 2-related factor 2/antioxidant responsive element (Nrf2/ARE) small molecule agonists: qHTS cell viability counter screen in human keratinocytes (AID 1919968; active = well fitted curve in the direction sought with a large enough effect in the repeat runs; an effect the other way counts as inactive or inconclusive; also: nearly all actives have a fitted effect of over 55% in size)
How it was run: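 Parallel cytotoxicity read: KeratinoSens HaCaT cells, compound treatment 23 h, viability by CellTiter-Fluor fluorescence 1 h post-reagent.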

[2] = Nuclear factor erythroid 2-related factor 2/antioxidant responsive element (Nrf2/ARE) small molecule agonists: luciferase reporter gene qHTS assay in human keratinocytes (AID 1919969); also: nearly all actives have a fitted effect of over 35% in size
[3] = target: Gonadotropin-releasing hormone receptor (Homo sapiens) (UniProt P30968); assay: Human gonadotropin-releasing hormone receptor (GnRHR) small molecule agonists, calcium flux assay in GnRHR-HEK293 cells (AID 1920063); also: nearly all actives have a fitted effect of over 35% in size
Sequence of Gonadotropin-releasing hormone receptor (Homo sapiens) (P30968 whole entry, looked up): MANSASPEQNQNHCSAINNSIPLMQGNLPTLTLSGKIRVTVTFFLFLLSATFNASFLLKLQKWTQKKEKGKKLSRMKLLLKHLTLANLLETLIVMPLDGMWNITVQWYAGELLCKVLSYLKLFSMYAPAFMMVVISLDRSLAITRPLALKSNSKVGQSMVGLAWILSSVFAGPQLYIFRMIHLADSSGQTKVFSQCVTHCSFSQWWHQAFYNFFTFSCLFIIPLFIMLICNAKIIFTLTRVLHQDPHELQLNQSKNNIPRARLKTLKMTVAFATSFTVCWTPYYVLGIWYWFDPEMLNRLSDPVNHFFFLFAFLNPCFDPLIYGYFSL
How it was run: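 Calcium flux, agonist mode, human GnRHR stably integrated in HEK293; dye 1 h at 37 C before compound; Ex/Em=480/540 kinetic read, 3 min; 15 concentrations, triplicate.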

[4] = target: KiSS-1 receptor (Homo sapiens) (UniProt Q969F8); assay: Human kisspeptin (KISS1R) small molecule agonists, calcium flux assay in KISS1R-HEK293 cells (AID 1920064; active = well fitted curve in the direction sought with a large enough effect in the repeat runs; an effect the other way counts as inactive or inconclusive)
Sequence of KiSS-1 receptor (Homo sapiens) (Q969F8 whole entry, looked up): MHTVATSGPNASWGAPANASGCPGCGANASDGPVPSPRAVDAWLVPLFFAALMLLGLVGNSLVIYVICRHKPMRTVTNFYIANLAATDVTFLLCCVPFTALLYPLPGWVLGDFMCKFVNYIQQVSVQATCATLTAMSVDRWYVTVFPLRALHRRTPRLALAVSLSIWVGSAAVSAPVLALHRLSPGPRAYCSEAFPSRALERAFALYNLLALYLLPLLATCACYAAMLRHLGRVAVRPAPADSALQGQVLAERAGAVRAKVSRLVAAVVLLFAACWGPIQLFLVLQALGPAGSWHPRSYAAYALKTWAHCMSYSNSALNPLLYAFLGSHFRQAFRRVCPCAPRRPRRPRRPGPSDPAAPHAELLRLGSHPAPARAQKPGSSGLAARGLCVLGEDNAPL
How it was run: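 Triplicate 15-concentration series were applied to dye-loaded human KISS1R HEK293 cells, and agonist-evoked calcium fluorescence was captured for 3 min.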

[5] = G protein-coupled receptor (GPCR) small molecule agonists, calcium flux assay: HEK293 wild type cell line counter screen (AID 1920065)
How it was run: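 Non-specific calcium responders were flagged by adding DMSO-dissolved compounds to dye-loaded cells and reading 480/540 nm fluorescence each second for 3 min; ATP served as positive control.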

[6] = p53 small molecule agonists, cell-based qHTS assay with human liver microsomes (AID 1963577);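 also: p53 response element beta-lactamase reporter cells with liver microsomes plus NADPH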
How it was run: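 p53RE-bla cells; 5 h settle, 37 C/5% CO2; cpd + HLM 0.5 mg/mL + NADPH 0.5 mg/mL (final); 16 h 37 C; LiveBLAzer 2 h RT dark; fluorescence readout.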

[7] = p53 small molecule agonists, cell-based qHTS assay with rat liver microsomes (AID 1963578)
How it was run: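 Rat liver microsome activation: microsomes 0.5 mg/mL, NADPH 0.5 mg/mL final; p53RE-bla cells, 16 h 37 C; LiveBLAzer readout, 2 h RT dark.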

[8] = p53 small molecule agonists, cell-based qHTS assay with human liver microsomes: qHTS cell viability counter screen (AID 1963579); also: nearly all actives have a fitted effect of over 45% in size
How it was run: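 Luminescent CellTiter-Glo read-out, 30 min at room temperature, gauged cytotoxicity in p53RE-bla cells exposed 16 h at 37 C to DMSO-dissolved compounds with metabolic activation by human liver microsomes and NADPH, each 0.5 mg/mL final.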

[9] = p53 small molecule agonists, cell-based qHTS assay with rat liver microsomes: qHTS cell viability counter screen (AID 1963580); also: nearly all actives have a fitted effect of over 45% in size
How it was run: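 Cytotoxicity counter screen: intracellular ATP measured by CellTiter-Glo luminescence in the same wells as the beta-lactamase reporter read, on HCT-116 p53RE-bla cells exposed 16 h at 37 C to compounds with rat liver microsomes and NADPH, each 0.5 mg/mL final.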

[10] = p53 small molecule agonists, cell-based qHTS assay: qHTS cell viability counter screen (AID 1963581); also: nearly all actives have a fitted effect of over 45% in size
How it was run: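 Multiplexed with the reporter read, a CellTiter-Glo step (30 min, room temperature) gauges ATP-based viability of HCT-116 p53RE-bla cells after 16 h compound incubation at 37 C.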

[11] = target: 5-hydroxytryptamine receptor 2A (Homo sapiens) (UniProt P28223); assay: 5-hydroxytryptamine receptor 2A (HTR2A) small molecule antagonists, cell-based qHTS assay (AID 1963586); also: nearly all actives have a fitted effect of over 45% in size
Sequence of 5-hydroxytryptamine receptor 2A (Homo sapiens) (P28223 whole entry, looked up): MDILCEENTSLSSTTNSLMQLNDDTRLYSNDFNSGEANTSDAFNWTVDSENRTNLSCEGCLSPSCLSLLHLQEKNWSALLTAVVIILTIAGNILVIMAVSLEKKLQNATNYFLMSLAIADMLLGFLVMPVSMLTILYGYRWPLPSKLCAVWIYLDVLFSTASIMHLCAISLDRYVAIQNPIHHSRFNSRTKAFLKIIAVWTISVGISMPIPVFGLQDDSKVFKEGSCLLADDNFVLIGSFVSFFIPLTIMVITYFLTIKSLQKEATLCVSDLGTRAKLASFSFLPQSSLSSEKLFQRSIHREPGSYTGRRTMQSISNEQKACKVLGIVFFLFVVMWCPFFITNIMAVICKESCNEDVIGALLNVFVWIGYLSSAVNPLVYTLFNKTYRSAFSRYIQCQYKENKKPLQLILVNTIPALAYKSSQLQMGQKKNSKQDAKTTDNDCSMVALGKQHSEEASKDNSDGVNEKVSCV
How it was run: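 CHO cells stably expressing human HTR2A were plated for 18 h at 37 C, then loaded with calcium dye for 1 h. Compounds were preincubated 5 min at room temperature before DOI (4 nM solution) was added. Kinetic fluorescence was read for 3 min.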

[12] = target: 5-hydroxytryptamine receptor 2A (Homo sapiens) (UniProt P28223); assay: 5-hydroxytryptamine receptor 2A (HTR2A) small molecule agonists, cell-based qHTS assay (AID 1963587); also: nearly all actives have a fitted effect of over 30% in size
How it was run: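 CHO cells stably expressing human HTR2A, plated 18 h, loaded with calcium dye 1 h at 37 C. Agonist mode: compounds added and intracellular calcium fluorescence recorded kinetically for 2 min at 1 sec intervals.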

[13] = target: Muscarinic acetylcholine receptor M1 (Homo sapiens) (UniProt P11229); assay: Cholinergic receptor muscarinic 1 (CHRM1) small molecule agonists, cell-based qHTS assay (AID 1963589); also: nearly all actives have a fitted effect of over 35% in size
Sequence of Muscarinic acetylcholine receptor M1 (Homo sapiens) (P11229 whole entry, looked up): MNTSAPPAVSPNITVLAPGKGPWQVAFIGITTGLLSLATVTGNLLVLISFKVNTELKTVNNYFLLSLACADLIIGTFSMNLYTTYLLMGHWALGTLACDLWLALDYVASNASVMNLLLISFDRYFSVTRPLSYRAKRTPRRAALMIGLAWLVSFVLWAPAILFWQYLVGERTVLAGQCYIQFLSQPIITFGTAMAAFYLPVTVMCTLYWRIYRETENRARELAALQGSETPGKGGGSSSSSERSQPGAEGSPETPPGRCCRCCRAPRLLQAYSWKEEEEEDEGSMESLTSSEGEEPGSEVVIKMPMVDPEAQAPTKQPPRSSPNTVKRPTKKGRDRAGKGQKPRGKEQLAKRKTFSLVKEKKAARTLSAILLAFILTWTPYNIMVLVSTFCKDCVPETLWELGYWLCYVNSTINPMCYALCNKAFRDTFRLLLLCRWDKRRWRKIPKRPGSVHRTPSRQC
How it was run: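 qHTS, 15-point titration, 3 independent runs: compounds pin-transferred onto dye-loaded CHRM1-CHO cells (human M1), calcium fluorescence followed every second to detect agonism.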

[14] = cAMP Responsive Elements (CRE) small molecule agonists, cell-based qHTS assay (AID 1963590)
How it was run: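 Quantitative HTS for CRE agonists: HEK 293T CRE-bla cells, overnight plating, 3 h compound incubation at 37 C/5% CO2, then 2 h room-temperature LiveBLAzer B/G FRET substrate loading.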

[15] = cAMP Responsive Elements (CRE) small molecule antagonists, cell-based qHTS assay (AID 1963591; active = well fitted inhibition curve with a large enough effect in the signal ratio in the repeat runs, not every such curve was filed as active; the % refers to the signal ratio)
How it was run: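 Fluorescence intensity from cleaved LiveBLAzer B/G substrate (2 h, room temperature) quantified CRE-bla activity in HEK 293T cells exposed 3 h to compound with 0.25 uM final NKH477.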

[16] = target: Beta-2 adrenergic receptor (Homo sapiens) (UniProt P07550); assay: Adrenergic beta2 receptor (ADRB2) small molecule antagonists, cell-based qHTS assay (AID 1963592); also: series mostly up to about 92 µM; nearly all actives have a fitted effect of over 50% in size
Sequence of Beta-2 adrenergic receptor (Homo sapiens) (P07550 whole entry, looked up): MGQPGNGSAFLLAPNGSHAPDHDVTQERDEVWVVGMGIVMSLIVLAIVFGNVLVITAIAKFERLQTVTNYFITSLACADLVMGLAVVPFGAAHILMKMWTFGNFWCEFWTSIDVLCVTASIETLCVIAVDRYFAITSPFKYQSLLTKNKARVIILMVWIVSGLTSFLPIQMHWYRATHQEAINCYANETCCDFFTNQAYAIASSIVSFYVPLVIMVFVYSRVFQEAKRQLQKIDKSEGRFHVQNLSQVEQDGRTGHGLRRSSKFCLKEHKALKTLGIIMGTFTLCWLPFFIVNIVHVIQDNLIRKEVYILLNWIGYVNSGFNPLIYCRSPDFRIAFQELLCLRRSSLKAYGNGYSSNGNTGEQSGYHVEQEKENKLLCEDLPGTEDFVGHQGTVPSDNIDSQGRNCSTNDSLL
How it was run: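 Assay format: CHO-ADRB2 cells, 18-20hr seeding at 37C/5% CO2, then compound plus 1nM isoproterenol agonist mix for 0.5hr RT. Homogeneous time-resolved fluorescence cAMP detection after 1hr, expressed as 665/615 nm ratio.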

[17] = target: D(2) dopamine receptor (Homo sapiens) (UniProt P14416); assay: Dopamine D2 receptor (DRD2) small molecule agonists, cell-based qHTS assay (AID 1963594); also: nearly all actives have a fitted effect of over 35% in size
Sequence of D(2) dopamine receptor (Homo sapiens) (P14416 whole entry, looked up): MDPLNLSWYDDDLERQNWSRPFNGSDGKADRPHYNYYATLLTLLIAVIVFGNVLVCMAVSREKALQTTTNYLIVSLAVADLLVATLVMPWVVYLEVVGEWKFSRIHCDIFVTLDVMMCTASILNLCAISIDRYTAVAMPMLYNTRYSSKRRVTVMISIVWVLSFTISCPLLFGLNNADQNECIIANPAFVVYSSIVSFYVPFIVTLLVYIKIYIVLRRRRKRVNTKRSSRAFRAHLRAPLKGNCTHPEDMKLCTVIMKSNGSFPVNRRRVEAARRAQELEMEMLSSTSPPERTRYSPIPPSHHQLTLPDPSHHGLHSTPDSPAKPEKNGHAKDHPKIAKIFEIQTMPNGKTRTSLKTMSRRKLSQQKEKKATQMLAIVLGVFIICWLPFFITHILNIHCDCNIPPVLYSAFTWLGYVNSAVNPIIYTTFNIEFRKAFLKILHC
How it was run: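 HEK293 cells stably expressing human DRD2, pre-treated with PDE inhibitor Ro20-1724 (0.1 mM final) and compound 10 min at room temperature, then stimulated with NKH477 (200nM […]) for 30 min. cAMP read by HTRF (665/620 nm).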

[18] = target: D(2) dopamine receptor (Homo sapiens) (UniProt P14416); assay: Dopamine D2 receptor (DRD2) small molecule antagonists, cell-based qHTS assay (AID 1963595; active = well fitted inhibition curve with a large enough effect in the signal ratio in the repeat runs, with a control signal flat; the % refers to the signal ratio)
How it was run: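 Antagonist mode in DRD2-HEK293 cells: after compound addition with 0.1 mM Ro20-1724, cells received quinpirole (12 nM) and NKH477 (200 nM) for 30 min at room temperature; HTRF cAMP read after 1 h detection.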

[19] = target: Muscarinic acetylcholine receptor M1 (Homo sapiens) (UniProt P11229); assay: Cholinergic receptor muscarinic 1 (CHRM1) small molecule antagonists, cell-based qHTS assay (AID 1963588); also: nearly all actives have a fitted effect of over 40% in size
How it was run: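 Compounds were tested at 15 concentrations in three independent runs. Dye-loaded CHRM1-CHO cells were exposed 5 min at room temperature before stimulation by acetylcholine added at 50nM. Intracellular calcium was read kinetically on FDSS for 3 min.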

Measured: Potency

COc1c(Br)cc(Br)c(C)c1Br
inactive: [1] | [2] | [3] | [4] | [5] | [6] | [7] | [8] | [9] | [10] | [11] | [12] | [13] | [14] | [15] | [16] | [17] | [18]

O=C(c1ccc(O)cc1)c1ccc(Cl)cc1
inactive: [1] | [2] | [3] | [4] | [5] | [6] | [7] | [8] | [9] | [10] | [11] | [12] | [13] | [16] | [17] | [18]

Nc1ccc(S(=O)(=O)Nc2ccccc2)cc1
inactive: [1] | [2] | [3] | [4] | [5] | [6] | [7] | [8] | [9] | [10] | [12] | [19] | [13] | [14] | [15] | [17] | [18]

CCCS(=O)c1ccc2nc(NC(=O)OC)[nH]c2c1 (stereo not given)
inactive: [1] | [2] | [3] | [4] | [5] | [6] | [7] | [8] | [9] | [10] | [11] | [12] | [19] | [14] | [16] | [18]

Cc1ccc(Cl)cc1Cl
inactive: [1] | [2] | [3] | [4] | [5] | [6] | [7] | [8] | [9] | [10] | [11] | [12] | [13] | [14] | [15] | [16] | [17] | [18]

CCOC(=O)CC(C)O (stereo not given)
inactive: [1] | [2] | [3] | [4] | [5] | [6] | [7] | [8] | [9] | [10] | [11] | [19] | [13] | [14] | [15] | [16] | [17]

CCOC(=O)Nc1ccc(NCc2ccc(F)cc2)nc1N
inactive: [1] | [2] | [3] | [4] | [5] | [6] | [7] | [8] | [9] | [10] | [11] | [12] | [13] | [14] | [16] | [18]

COc1cc2c(cc1OC)C(=O)CC2
inactive: [1] | [2] | [3] | [4] | [5] | [6] | [7] | [8] | [9] | [10] | [11] | [12] | [19] | [14] | [15] | [16] | [18]
